# Assay outcomes: PubChem BioAssay, Broad Institute
# MITF TRPM1 inh – MITF TRPM1 promoter inhibition in SK-MEL-5 cells; 330,000 tested, 0.83% active; SK-MEL-5 TRPM1 promoter luciferase, 24 h; inhibition, % at 12.5 µM;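 active = mean inhibition across replicates of 60% or more, whatever share of single replicates reaches that level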
# Shn3 3UTR inh – Schnurri-3 reporter inhibition in Clone20 osteoblasts; Clone20 osteoblast Shn3 3'UTR firefly luciferase, 24 h; inhibition, % at 12.5 µM; 360,000 tested, 0.52% active; AID 588674;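 active = mean inhibition of at least 75% with every replicate also reaching 75%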;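 note: 0% = median of neutral control wells and 100% = pilot-screen positive control compound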
# PAX8 reporter – lowers PAX8-driven luciferase in RMG-I cells; RMG-I TPO-luciferase reporter, SteadyGlo, 24 h; inhibition, % at 12.6 µM; 360,000 tested, 1.2% active; AID 652154;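 active = mean replicate inhibition at least 60% with every replicate also reaching 60%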;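 note: luciferase light reporting Pax8 driven TPO promoter activity; plate controls were median of neutral control wells for no effect and mitoxantrone controls for full effect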
# LGR2 antag – blocks bursicon-induced cAMP signaling via Drosophila LGR2; HEK293 LGR2, CRE-luciferase, bursicon-stimulated, 4 h; inhibition, % at 9.99 µM; 380,000 tested, 0.35% active; AID 720647;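 active = drop in luminescence signal, shown as inhibition above about 50% in the replicate tests, limit read from the data, passing the limit was not always enough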;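 note: agonist challenge used bursicon conditioned medium at about half maximal strength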
# LMP1 NFkB inh – reduces LMP1-driven NF-kappaB luciferase signal | LMP1-induced NF-kappaB luciferase reporter cells, luminescence | inhibition, % at 12.5 µM | 350,000 tested, 0.69% active | AID 504558; in the data active = inhibition above about 41%;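 note: 0% = neutral control wells and 100% = reference inhibitor control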
# EWS-Fli inh – EWS/Fli transcriptional activity inhibition; A673 NR0B1-luciferase reporter, viability-normalised; inhibition, % at 12.6 µM; AID 651661; 350,000 tested, 0.67% active;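 active = mean inhibition of at least 50% after viability correction, with every replicate also passing that limit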;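 note: firefly luciferase signal divided by Alamar Blue viability fluorescence both relative to DMSO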
# * hit, by the source's call; ? = inconclusive; · = not tested or not shown. The list is not random: actives were taken first. Their share in the collection is about 2.2%.
SMILES,MITF TRPM1 inh,Shn3 3UTR inh,PAX8 reporter,LGR2 antag,LMP1 NFkB inh,EWS-Fli inh
CN1CCN(C(=O)C[C@H]2C[C@@H]3c4cc(NC(=O)C5CCC5)ccc4O[C@@H]3[C@@H](CO)O2)CC1,·,·,5,8,·,-7
Cc1ccc(OCCC(=O)OCC(=O)c2c(N)n(CC(C)C)c(=O)n(C)c2=O)cc1,3,67,-6,5,72*,4
CCC(=O)c1cn(CC(=O)Nc2cccc(C)c2C)c2ccccc12,16,84,17,19,-8,9
Cc1ccc(/C=C2/SC(=S)N(CCCC(=O)Nc3ccc(O)cc3)C2=O)cc1,44,13,81*,-63,38,50
COc1ccc(Cl)c2sc(N(CCN(C)C)C(=O)CCS(=O)(=O)c3ccc(C)cc3)nc12,5,-4,5,0,-8,9
CCOC(=O)[C@]12CCCC=C1N(Cc1cccc3ccccc13)C(=O)[C@H](CC(=O)N1CCN(C(=O)c3ccco3)CC1)C2,·,·,85*,11,·,2
C[C@@H]1CN([C@H](C)CO)C(=O)c2cccc(NC(=O)Nc3ccc(C(F)(F)F)cc3)c2O[C@H]1CN(C)S(=O)(=O)c1ccccc1,·,·,7,-1,·,7
O=C(Nc1ccc2nc3n(c(=O)c2c1)CCCCC3)c1cc([N+](=O)[O-])ccc1F,67*,96*,90*,?,-5,·
C[C@@H](NC(=O)C[C@H]1C=C[C@@H](NC(=O)CN2CCOCC2)[C@H](CO)O1)c1ccccc1,·,·,0,12,·,-7
Cc1ccc2sc(N(CCCN(C)C)C(=O)c3ccc(S(=O)(=O)N(C)C4CCCCC4)cc3)nc2c1C,77*,0,29,5,-4,52
C[C@H]1CCCCO[C@H](CN(C)C(=O)NC2CCCCC2)[C@@H](C)CN([C@@H](C)CO)C(=O)c2cc(NC(=O)CCCN(C)C)ccc2O1,·,·,·,9,·,-3
O=C(C[C@H]1C[C@H]2c3cc(NC(=O)Nc4ccc(C(F)(F)F)cc4)ccc3O[C@H]2[C@H](CO)O1)NCc1ccc(Cl)cc1,·,·,28,0,·,0
CC1(C)CC[C@]2(C(=O)O)CC[C@]3(C)C(=CC[C@@H]4[C@@]5(C)CC[C@H](O[C@@H]6O[C@H](C(=O)O)[C@@H](O)[C@H](O[C@@H]7OC[C@H](O)[C@H](O)[C@H]7O)[C@H]6O)C(C)(C)[C@@H]5CC[C@]43C)[C@@H]2C1,6,71,101*,?,-8,?
CCC(=O)N1[C@H](CN(C)C(C)=O)[C@H](c2ccc(-c3cccc(F)c3)cc2)[C@@H]1CO,·,·,11,-11,·,6
c1ccc(CCNc2nc(-c3ccccn3)nc3ccccc23)cc1,29,·,15,29,46*,8
COc1ccc(S(=O)(=O)N(C)C[C@H]2OCCCC[C@H](C)Oc3ccc(NC(=O)C4CCCCC4)cc3C(=O)N([C@@H](C)CO)C[C@H]2C)cc1,·,·,0,19,·,4
C[C@@H]1CCCCO[C@@H](CN(C)S(=O)(=O)c2cccs2)[C@H](C)CN([C@H](C)CO)C(=O)c2cc(NC(=O)Nc3ccccc3)ccc2O1,·,·,32,20,·,6
COc1cc(C2C3=C(Nc4ncnn42)c2ccccc2CC3)cc(OC)c1OC (configuration not stated),?,11,95*,·,-1,·
CCN(CC(=O)Nc1ccc(NC(C)=O)cc1)C(=O)C1(c2ccc(Cl)cc2)CCC1,·,13,79*,9,-1,1
C[C@@H]1CCCCO[C@@H](CN(C)Cc2ccc(C(F)(F)F)cc2)[C@@H](C)CN([C@@H](C)CO)C(=O)c2cc(NS(=O)(=O)c3ccc(F)cc3)ccc2O1,·,·,86*,7,·,0
C[C@@H]1CN([C@H](C)CO)C(=O)c2cc(C3=CCCC3)cnc2O[C@H]1CN(C)C(=O)Cc1ccncc1,·,·,10,4,·,-10
CC(=O)Nc1c(C(=O)N2CCCCCC2)cnn1-c1ccccc1,15,32,·,9,79*,·
COc1ccc(S(=O)(=O)N2c3ccccc3OCC2CC(=O)O)cc1 (configuration not stated),14,2,13,-8,-3,8
C[C@@H]1CN([C@H](C)CO)C(=O)c2cc(NS(C)(=O)=O)ccc2O[C@@H]1CN(C)Cc1ccc(Cl)c(Cl)c1,·,·,21,9,·,-2
Cc1ccc(S(=O)(=O)Nc2ccc3c(c2)C(=O)N([C@@H](C)CO)C[C@@H](C)[C@H](CN(C)C(=O)CCCN(C)C)OCCCC[C@H](C)O3)cc1,·,·,9,15,·,-1
Clc1ccc2c(N/N=C/c3cccc(Br)c3)ccnc2c1,83*,27,0,-7,-77,·
CO[C@@H]1CN(C)C(=O)c2cc(NC(=O)Nc3ccccc3)ccc2OC[C@H](C)N(C(=O)CC2CC2)C[C@H]1C,·,·,5,-4,·,-11
COc1ccc(C=C2C=C(C(C)(C)C)C(=O)C(C(C)(C)C)=C2)cc1OC,-2,93*,14,11,-7,43
CCN(c1ccccc1)S(=O)(=O)c1ccc(NC(=O)c2nc(S(C)(=O)=O)ncc2Cl)cc1,100*,98*,·,·,2,·
